For two compounds, Potency results are on record in PubChem BioAssay (NCATS).

Assay in all cases: qHTS profiling for inhibitors of Plasmodium falciparum proliferation (AID 504749); also: nearly all actives have a fitted effect of over 60% in size
Holding throughout (conditions): P. falciparum in erythrocytes, SYBR Green DNA, 72 h; series mostly up to 28.7 µM

One assay concerns 3D7. A digest of the protocol:
(§1)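 Readout was DNA-dye fluorescence from lysed cultures, ex 485/em 535 nm. Parasitized red cells had grown 72 h with compound; data scaled between 0.29 uM artemisinin and DMSO wells and corrected using vehicle-only plates.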

In another assay the test system is C2A. In outline:
as §1

The next assay deals with CP211. In outline:
as §1

The test system of a further assay is CP215. In outline: as §1
Another assay relates to CP217. A digest of the protocol: as §1
A further assay relates to CP238. In outline:
as §1

The test system of another assay is CP250. In outline: as §1
In the next assay the test system is CP252. In outline: as §1
A further assay concerns CP256. A digest of the protocol:
as §1

In a further assay the test system is CP262. In outline: as §1
For a further assay, the system named is CP266. In outline: as §1
The next assay concerns CP268. A digest of the protocol: as §1
The next assay has as its system CP269. In outline:
as §1

Another assay deals with CP305. A digest of the protocol:
as §1

The subject of the next assay is CP325. In outline:
as §1

A further assay has as its system CP329. In outline: as §1
Another assay deals with CP335. In outline: as §1
Another assay relates to DIV30. A digest of the protocol: as §1
The test system of another assay is PAD. A digest of the protocol:
as §1

In a further assay the test system is PC15. In outline: as §1

Records with an inconclusive call do not appear. Activity calls are given as the source filed them. Calls follow the shape of the dose curve; as a rule, active = well fitted inhibition curve with a large enough effect; inconclusive = small, poorly fitted or top-dose-only effect; inactive = flat fitted curve, though single readings scatter.
Potency is read from the fitted curve at half-maximal effect.

For `CCCCC(=O)N(Cc1ccc(-c2ccccc2-c2nn[nH]n2)cc1)C(C(=O)O)C(C)C` (stereo not given), the Potency entry with 3D7, in the assay on C2A, in the assay with CP211, in the assay with CP215, in the assay with CP217 and with CP238 was “inactive” throughout. Moreover, the Potency result in the assay with CP250, in the assay with CP252, with CP256, with CP262, with CP266 and in the assay on CP268 was “inactive” throughout. Besides, the Potency entry in the assay with CP269, in the assay on CP305, in the assay with CP325, in the assay with CP329, in the assay on DIV30 and in the assay with PAD was “inactive” throughout. In addition, the Potency entry with PC15 was “inactive”. Besides, the Potency in the assay with CP335 was 6.01 µM (active).

`O=C(CC1NCCC[C@H]1O)Cn1cnc2cc(Br)c(Cl)cc2c1=O` (stereo not given in full): the Potency with 3D7 is 1 µM (active); in the assay on C2A, 3.16 µM (active); with CP211 it was 3.38 µM (active); with CP215 it was 3.79 µM (active); with CP217, 3.16 µM (active); with CP238, 3.98 µM (active). The Potency in the assay with CP250 is 2.82 µM (active); with CP252, 1.12 µM (active); with CP256, 3.16 µM (active); with CP266 it was 3.79 µM (active); in the assay with CP268, 3.38 µM (active); with CP269 it was 2.69 µM (active). In addition, the Potency with CP305 was 3.38 µM (active); with CP325 it was 3.38 µM (active); with CP329 it was 3.38 µM (active); in the assay on CP335, 0.601 µM (active); in the assay on DIV30 it was 3.38 µM (active); in the assay on PAD, 2.24 µM (active). Further, the Potency in the assay on PC15 was 0.891 µM (active). Further, the Potency entry in the assay on CP262 was “inactive”.
